This is an account of results in PubChem BioAssay AID463173 (ICCB-Longwood Screening Facility, Harvard Medical School, 2010).

The campaign covered roughly 52,000 compounds. About 4,300 (8.3%) were called active. The sample as a whole holds a higher share of actives than the screen did. Unmarked numbers belong to inactive results. No stated cut-off is given here; in the data, active means survival mostly below about 52% (no sharp cut-off); inactive means mostly above about 56%.

This assay concerns DeltatarO mutant. The experiment in a line: growth inhibition of S. aureus wild type versus tarO mutant, primary screen, teichoic acid synthesis inhibitors, RN4220, OD600 (AID 463173). The following applies: OD600, 18 h, stronger effect = lower value, screened at 18.75 µg/mL (by protocol).
Turning to `COC(=O)c1c(NC(=O)COc2ccc(C)cc2Br)sc2c1CCCC2`, the survival was 61%.

As to `COc1cccc(-c2cc(C(=O)N3CCN(c4ccccc4OC)CC3)no2)c1`, the survival is -4% (active).

Regarding `Cc1oc(-c2ccccc2)nc1C(=O)O`, the survival was 72%.

On to `CCCCn1c(-c2ccc(S(=O)(=O)N3CCOCC3)cc2)csc1=Nc1ccccc1`, for which the survival was 48% (active).

Take `CCc1ccc(NC(=O)Cn2nc(C(F)(F)F)c3c2CCCC3)cc1`: the survival is 94%.

Regarding `Cc1ccc(CN2CCCN(CC(=O)Nc3ccc(C)cc3C)S2(=O)=O)cc1`, the survival is 89%.

On to `COC(=O)c1ccccc1NC(=O)C1=C(C)C(=O)OC12CCCCCC2`, for which the survival was 84%.

In the case of `COc1cc(OC)cc(-c2cc3nc(-c4ccccc4)cc(N4CCN(c5ccccc5)CC4)n3n2)c1`, the survival was 101%.

For the compound `COc1ccc(-c2cc(C(F)(F)F)nc(SCC(=O)NCCc3ccc(OC)c(OC)c3)n2)cc1`, the survival was 59%.

For the compound `COc1ccc(NC(=O)c2sc3nc[nH]c(=O)c3c2C)cc1`, the survival is 75%.

As to `Cn1c(=O)c(=O)n(C)c2cc(N3CCCC3)c(NC(=O)c3ccccc3Cl)cc21`, the survival was 90%.

For the compound `CCN1CCN(Cc2nc3cc(NC(=O)c4cc(OC)c(OC)c(OC)c4)ccc3n2CC)CC1`, the survival is 84%.

Regarding `CCCC1CC(C)(c2csc(NCC)n2)OC1=O` (centres undefined), the survival was 71% (active).

For the compound `Cc1cccc(OCC(=O)Nc2ccc(-c3nc4ccccc4o3)cc2)c1C`, the survival was 52% (active).

For the compound `O=C(c1ccc(Cl)cc1)n1nc(-c2ccccc2)nc1NCc1ccco1`, the survival is 29% (active).

Take `CC1=Nc2cc(C(=O)NCCc3ccc(Cl)cc3)ccc2Sc2c(C)ccc(C)c21`: the survival was 74%.

Take `Nc1nc(=S)[nH]c2c1C1(CCCC1)Cc1ccccc1-2`: the survival is 99%.

Take `CCCNC(=O)C(C)n1nc(C)c2c(C)n(-c3ccccc3)nc2c1=O` (centres undefined): the survival was 102%.

As to `CCOC(=O)c1ccc(NC(=O)Cn2nnc(-c3ccc(C(F)(F)F)cc3)n2)cc1`, the survival was 87%.

Take `CC(=O)Nc1ccccc1-c1nc2ccccc2n(CC(=O)c2ccc(C)c(C)c2)c1=O`: the survival was 104%.

Consider `COC(=O)c1cc2occc2n1Cc1nc(-c2ccccc2F)oc1C`, for which the survival is 102%.

For the compound `CC(=O)NC1=NN(C(C)=O)C2(S1)C(=O)Nc1ccccc12` (centres undefined), the survival was 90%.

On to `CC(=O)Nc1c(C)nn(-c2ccccc2)c1N1CCC(C(=O)NCc2ccc(F)cc2)CC1`, for which the survival is -1% (active).

In the case of `COc1ccc(OC)c2sc(N3CCN(C(=O)C4CC4)CC3)nc12`, the survival is -5% (active).

With `COc1ccc(CCNc2ncnc3c2cnn3-c2ccc(C)cc2)cc1`, the survival was 81%.

Turning to `Cc1oc(-c2ccc(C(=O)NCCCOC(C)C)cc2)nc1CS(=O)(=O)c1ccccc1`, the survival was -4% (active).

For the compound `CC(C)(C)c1ccc(C(=O)Nc2cc(-c3nc4ccccc4o3)ccc2Cl)cc1`, the survival was 13% (active).

As for `COc1ccc2c(c1)c1c(c(=O)n(-c3cc(Cl)ccc3C)c(=O)n1CC(=O)N1CCCC1)n2C`, the survival is 83%.

For `COC(=O)c1ccc(Cn2nc(-c3ccc(C)cc3)ccc2=O)cc1`, the survival was 133%.

For `COc1ccc(N2CCN(CCCNC(=O)c3sc4ncccc4c3-n3cccc3)CC2)cc1`, the survival is 101%.

Turning to `COc1ccc(N(Cc2cccs2)C(=O)COc2cccc(C)c2C)cc1`, the survival was 17% (active).

In the case of `Cc1ccc(NC(=O)C2CCN(C(=O)c3sc4nc[nH]c(=O)c4c3C)CC2)cc1F`, the survival is 89%.

For `CCn1c(SCC(=O)c2ccc(C)cc2)nnc1C1CC1`, the survival is 66%.

With `Cc1ccc(CS(=O)(=O)c2ncc(Cl)c(C(=O)Nc3nc4ccc(F)cc4s3)n2)cc1`, the survival was 9% (active).

Regarding `CCOc1cccc(C(=O)Nc2ccc3oc(-c4ccncc4)nc3c2)c1`, the survival was 70%.

Take `Cc1ccc(NC(=O)C2CCCN(c3ncnc4onc(-c5ccc(F)cc5)c34)C2)c(Cl)c1` (centres undefined): the survival is 71%.

On to `Cc1nc2ccc(NC(=O)C3CC3)cc2c(=O)n1Cc1ccc(F)cc1`, for which the survival is 74%.

Take `CCc1ccc(NC(=O)Cc2c(C(=O)O)c(C)cn2C)cc1`: the survival is 87%.

For the compound `Cc1nn(C(=O)COc2ccccc2Br)c(C)c1Sc1ccccc1`, the survival is 54%.

In the case of `COc1ccc(CCN2C(=O)N(c3ccc(F)cc3)C(=O)C2CC(=O)Nc2ccccc2)cc1OC` (centres undefined), the survival was 76%.

With `COc1ccc(Nc2nc(N)nc(CSc3nc4ccccc4s3)n2)cc1`, the survival is 21% (active).

Take `COc1ccc(C2=C(Nc3ccc(C)c(C)c3)c3ccccc3C2=O)cc1`: the survival was 93%.

For the compound `O=C(Nc1ccccc1F)c1ccc(-c2ccccc2)s1`, the survival was 81%.

Turning to `CC(C)OCCCn1c(=O)c2ccccc2n2c(-c3ccc(F)cc3)nnc12`, the survival is 98%.

With `COC(=O)c1c(SC)nc2ccccc2c1OCc1ccc(Cl)cc1`, the survival is 92%.

Take `O=C(NCc1ccccc1)c1ccc(Cn2c(=O)c3cccn3c3cccnc32)cc1`: the survival was 108%.

For the compound `CC(=O)c1ccc(NC(=O)CSc2ccc3nc(-c4ccccc4)cn3n2)cc1`, the survival is 89%.

In the case of `Cc1ccc(CN(C(=O)COc2ccccc2[N+](=O)[O-])c2ccccn2)o1`, the survival was 69%.

Regarding `Cc1coc2c(C)c3oc(=O)c(CC(=O)N4CCCCC4)c(C)c3cc12`, the survival was 79%.

For `COc1ccc(-n2c(/C=C/c3cccc4ccccc34)nc3ccccc3c2=O)cc1Cl`, the survival is 78%.

Consider `Cc1ccc(CNC(=O)c2sc3ncnc(N(C)C4CCCCC4)c3c2C)cc1`, for which the survival is 91%.

On to `CCc1ccc(NC(=O)CSc2nnc(C(C)C)n2CC)cc1`, for which the survival was 96%.

Consider `O=C(NCc1ccc(Cl)cc1)c1cnc2sc(N3CCOCC3)nn2c1=O`, for which the survival was 52% (active).

On to `COc1ccc(C2CC(=O)c3cnc4c(-c5ccc(F)cc5)c(C)nn4c3C2)cc1OC` (centres undefined), for which the survival was 80%.

For `Cc1cc2ncn(CCCCOc3ccccc3)c2cc1C`, the survival was -4% (active).

Turning to `Cc1cc(C)c(NC(=O)Cn2c(=O)n(Cc3ccc(C(=O)NCc4ccco4)cc3)c(=O)c3sccc32)c(C)c1`, the survival was 173%.

Consider `CCc1ccc(C2c3c(-c4ccccc4O)n[nH]c3C(=O)N2Cc2cccnc2)cc1` (centres undefined), for which the survival was 34% (active).

Regarding `Cc1ccc2nc(-c3ccsc3)c(Nc3ccc(C(C)C)cc3)n2c1`, the survival was 124%.

On to `Cc1ccc(N2CCN(C(=O)C3CCN(S(=O)(=O)c4ccc5c(c4)oc(=O)n5C)CC3)CC2C)cc1` (centres undefined), for which the survival is 109%.

For `Cc1ccc(C(=O)Nc2ccc(-c3nc4ccccc4o3)cc2)cc1Cl`, the survival was 68%.

In the case of `Cc1cc(C)cc(NC(=O)c2cc(C)nc3c2c(C)nn3-c2ccccc2)c1`, the survival was -5% (active).

As for `Cc1ccc2c(CC(=O)Nc3c(C(=O)c4ccc(C)c(F)c4)oc4ccccc34)coc2c1`, the survival is 96%.

With `CCC(Cc1ccccc1)NC(=O)c1cccc(Nc2nc3ccccc3nc2-n2nc(C)cc2C)c1` (centres undefined), the survival was 63%.

As for `COCCCNC(=O)c1ccc(CSc2nc3cccnc3n2Cc2ccc(OC)cc2)cc1`, the survival is 107%.

As for `CCOc1ccc(-c2cc(C(=O)OC)on2)cc1`, the survival was 55%.

In the case of `Cc1c(C2=CCN(S(=O)(=O)c3cccc(Cl)c3)CC2)c2ccccc2n1CC(=O)N1CCCC1`, the survival was 75%.

`CC(C)OCCCN1C(=O)c2[nH]nc(-c3ccccc3O)c2C1c1ccccc1F` (centres undefined): the survival was 46%.

As to `CCC(C)c1ccc(OCC(=O)Nc2cccc(-c3nc4ncccc4o3)c2)cc1` (centres undefined), the survival is 19% (active).

Regarding `Cc1ccc(-c2noc(-c3ccccc3NC(=O)C3CC(=O)N(c4cccc(C)c4)C3)n2)cc1` (centres undefined), the survival was 66%.

As to `O=C(CCC(=O)N1CC2CCCN2c2ccccc21)NCc1ccccc1Cl` (centres undefined), the survival was 69%.

As for `COc1ccc(-c2nc3c4cnn(-c5ccccc5F)c4ncn3n2)cc1`, the survival was 59%.

Regarding `CC(C)c1nnc(N2C(=O)c3oc4ccccc4c(=O)c3C2c2ccccc2F)s1` (centres undefined), the survival was 64%.

For `COC(=O)c1cc(OC)c(OC)c(OC)c1NC(=O)c1cc(=O)n(C)c(=O)n1C`, the survival is 78%.

Regarding `CC1(C)CC(=O)C2=C(C1)NC1=C(C(=O)CC(C)(C)C1)C2c1ccc2c(c1)OCO2`, the survival was 96%.

Turning to `O=C(CC1Nc2cccc3cccc(c23)NC1=O)Nc1ccc(F)cc1` (centres undefined), the survival is 111%.

Consider `Cc1ccc(-c2nnc(SCc3cccc(C#N)c3)o2)cc1`, for which the survival was 62%.

Consider `Cc1ccc(NC(=O)Cn2nc(N3CCN(c4ccccc4)CC3)ccc2=O)cc1F`, for which the survival was 83%.

Turning to `COc1ccc2c(C)c(CCC(=O)NCCc3ccc(OC)c(OC)c3)c(=O)oc2c1`, the survival was 88%.

For the compound `Cc1ccc(C)c(NC(=O)CSc2ncc(S(=O)(=O)c3ccc(C)c(Cl)c3)c(=O)[nH]2)c1`, the survival is 66%.

Regarding `Cc1ccccc1-c1noc(CSc2nc3ccccc3[nH]2)n1`, the survival is 57%.

For the compound `O=C(NCCc1ccccc1)c1ccc2c(c1)nc1n2CCOC1`, the survival was 109%.

Take `Cc1ccc(Cn2c(C)c3cnn(CC(=O)N4CCN(c5ccc(F)cc5)CC4)c(=O)c3c2C)cc1`: the survival is 71%.

Regarding `CCc1c(C)nc2nc(-c3ccccc3)nn2c1NCc1ccc(C)cc1`, the survival is -4% (active).

`CC(=O)c1cc(-c2ccc(F)cc2)n(CCC(=O)NCc2ccccc2C)c1C`: the survival was 81%.

In the case of `CCn1c2ccccc2c2cc(CN3CCN(Cc4ccccc4F)CC3)ccc21`, the survival was 7% (active).

For the compound `COc1ccc(-c2cc(NCc3ccc(F)cc3)n3cnnc3n2)cc1`, the survival was 61%.

Consider `O=c1oc2c(F)cc(F)cc2cc1S(=O)(=O)c1ccc(F)cc1`, for which the survival is 60%.

Turning to `Cc1cc(C)c2c(n1)nn1c(C)c(CCC(=O)NCc3ccc(Cl)cc3)c(C)nc21`, the survival was 80%.

In the case of `COc1cccc(Cn2c(NCc3ccc(C)cc3)nc3c2c(=O)n(C)c(=O)n3C)c1`, the survival was 79%.
